High-throughput results as filed in PubChem BioAssay.
Only a selection was taken, and hits are over-represented in it overall.
PKM2 act = qHTS Assay for Activators of Human Muscle isoform 2 Pyruvate Kinase. Pyruvate kinase PKM (Homo sapiens), P14618. 260,000 tested, 0.34% active. purified PKM2, Kinase-Glo ATP luminescence, activation; response scale: 0% is enzyme alone, no compound. Potency, µM (highest dose often 57.5 µM), for inactives: at the top dose activation, actives largely listed as activators; further: nearly all actives have a fitted effect of over 55% in size
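Purified hPK-M2 (>95% pure) converted ADP (0.1 mM final) to ATP with 0.5 mM PEP in 50 mM imidazole pH7.2, KCl, MgCl2, Tween 20, BSA; 1 h at room temperature. ATP detected by Kinase-Glo luminescence.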
KDM4E inh = qHTS Assay for Inhibitors of Human Jumonji Domain Containing 2E (JMJD2E); Potency, µM (series often up to 57.1 µM), for the others: at the highest dose activity change, negative = inhibition, most hits filed as inhibitors; JMJD2E catalytic domain, FDH-coupled NADH fluorescence (FDH is formaldehyde dehydrogenase); Lysine-specific demethylase 4E (Homo sapiens), B2RXH2; 230,000 tested, 1.6% active; active means well fitted inhibition curve with a large enough effect, not every such curve was filed as active; inconclusive means small, poorly fitted or top-dose-only effect, or another doubt; inactive means no such curve, though single readings can be large or run the other way;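 further: 0% = wells with enzyme and -100% = buffer wells without enzyme; nearly all actives have a fitted effect of over 50% in size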
APE1 inh = qHTS Assay for Inhibitors of the Human Apurinic/apyrimidinic Endonuclease 1 (APE1); DNA repair nuclease/redox regulator APEX1 (Homo sapiens), P27695; recombinant APE1, TAMRA/BHQ-2 abasic DNA cleavage fluorescence; Potency, µM (series often up to 65.8 µM), for the others: at the top dose activity change, negative = inhibition, most hits filed as inhibitors; 350,000 tested, 0.35% active;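 further: plate controls were vehicle for no effect and reference inhibitor for full effect; nearly all actives have a fitted effect of over 55% in size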
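APE1 at 0.75 nM preincubated 15 min at room temperature with compound. Reaction then started with 50 nM double-stranded THF-abasic substrate labelled with TAMRA/BHQ-2, and 525/598 nm fluorescence read kinetically. Activity taken as third-minus-first read difference, normalized to DMSO and NSC13755 controls.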
BLM helicase inh = qHTS Assay for Inhibitors of Bloom's syndrome helicase (BLM); recombinant BLM DNA unwinding, fluorescence dequenching; Potency, µM (doses to about 56.1 µM), for the others: top-dose activity change, negative = inhibition, actives largely listed as inhibitors; 350,000 tested, 0.2% active; AID 2528, 2010; RecQ-like DNA helicase BLM (Homo sapiens), P54132;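 further: plate controls were vehicle for no effect and no enzyme for full effect; nearly all actives have a fitted effect of over 35% in size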
RECQ1 inh = qHTS Assay for Inhibitors of RecQ-Like Dna Helicase 1 (RECQ1) | 240,000 tested, 0.54% active | ATP-dependent DNA helicase Q1 (Homo sapiens), P46063 | Potency, µM (top dose mostly 57.3 µM), without a hit: at the top dose activity, negative = inhibition, usual class: inhibitors | AID 2549, 2010 | RECQ1 DNA unwinding, red fluorescence kinetic read;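 further: plate controls were vehicle for no effect and no enzyme for full effect; nearly all actives have a fitted effect of over 30% in size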
Target sequence (P46063 whole entry, looked up): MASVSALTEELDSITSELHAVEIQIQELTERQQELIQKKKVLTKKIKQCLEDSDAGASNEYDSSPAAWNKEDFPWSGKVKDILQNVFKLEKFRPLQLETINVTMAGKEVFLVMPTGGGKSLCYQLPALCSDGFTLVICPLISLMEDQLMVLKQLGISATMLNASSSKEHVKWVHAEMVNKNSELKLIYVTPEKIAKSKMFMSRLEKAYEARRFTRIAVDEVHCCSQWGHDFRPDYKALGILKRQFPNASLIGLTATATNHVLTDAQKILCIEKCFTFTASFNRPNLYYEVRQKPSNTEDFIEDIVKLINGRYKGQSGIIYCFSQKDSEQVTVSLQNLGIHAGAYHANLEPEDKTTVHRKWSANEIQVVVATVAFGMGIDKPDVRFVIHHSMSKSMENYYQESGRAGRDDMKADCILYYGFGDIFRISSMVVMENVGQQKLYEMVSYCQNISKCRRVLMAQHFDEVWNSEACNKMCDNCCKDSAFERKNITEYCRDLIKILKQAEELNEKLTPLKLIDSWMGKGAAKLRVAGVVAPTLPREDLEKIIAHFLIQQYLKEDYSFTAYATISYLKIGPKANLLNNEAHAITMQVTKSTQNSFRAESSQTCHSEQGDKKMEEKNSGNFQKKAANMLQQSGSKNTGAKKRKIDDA
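RECQ1T1 50 nM; forked duplex (20 bp + 30-nt ss tails) 200 nM, ATP 2 mM final; pH 8.0, 2 mM MgCl2, 2.5 ug/ml poly(dI-dC); 15 min compound preincubation; discontinuous kinetic read over 2 h at RT.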
The depositor's hits bear a star; i = inactive; ? = inconclusive; . = not tested or not shown; [ ] = another dose, or the depositor's remark. Unless noted, the call rests on the fitted dose curve; in most records, active means well fitted curve in the direction sought with a large enough effect; inconclusive means small, poorly fitted or top-dose-only effect, or another doubt; inactive means no such curve, though single readings can be large; an effect the other way counts as inactive or inconclusive. Unless noted, on the % scale 0 is the no-effect control and ±100 the full control effect; potency means the concentration at half of the fitted maximal effect.

SMILES | PKM2 act | KDM4E inh | APE1 inh | BLM helicase inh | RECQ1 inh
C/C1=C2/[N-]C(C(CC(N)=O)[C@@]2(C)CCC(=O)NCC(C)OP(=O)([O-])O[C@H]2[C@@H](O)[C@@H](n3cnc4cc(C)c(C)cc43)O[C@@H]2CO)[C@]2(C)N=C(/C(C)=C3N=C(/C=C4N=C1C(CCC(N)=O)C\4(C)C)[C@@H](CCC(N)=O)[C@]\3(C)CC(N)=O)[C@@H](CCC(N)=O)[C@]2(C)CC(N)=O.CC(=O)O.[Co] (stereo partly drawn) | . | . | . | 25µM* | .
CC(Oc1ccc(O)cc1)(P(=O)(O)O)P(=O)(O)O | . | 1.6µM* | ? | -5% | -6%
CC[C@H](C)[C@H](NC(=O)[C@H](C)NC(=O)[C@H](CC(=O)O)NC(=O)[C@H](CO)NC(=O)[C@@H](N)Cc1cnc[nH]1)C(=O)N[C@@H](Cc1ccccc1)C(=O)N[C@H](C(=O)N[C@@H](CCC(N)=O)C(=O)N[C@@H](CCC(N)=O)C(=O)N[C@@H](Cc1ccc(O)cc1)C(=O)N[C@@H](CO)C(=O)N[C@@H](CCCCN)C(=O)N[C@@H](CC(C)C)C(=O)N[C@@H](CC(C)C)C(=O)N[C@@H](C)C(=O)N[C@@H](CCCCN)C(=O)N[C@@H](CC(C)C)C(=O)N[C@@H](C)C(=O)N[C@@H](CC(C)C)C(=O)N[C@@H](CCC(N)=O)C(=O)N[C@@H](CCCCN)C(=O)N[C@@H](Cc1ccc(O)cc1)C(=O)N[C@@H](CC(C)C)C(=O)N[C@@H](C)C(=O)N[C@@H](CO)C(=O)N[C@H](C(=O)N[C@@H](CC(C)C)C(=O)NCC(=O)N[C@@H](CO)C(=O)N[C@@H](CCCNC(=N)N)C(=O)N[C@H](C(=O)N[C@@H](CO)C(=O)N1CCC[C@H]1C(=O)N1CCC[C@H]1C(=O)N1CCC[C@H]1C(N)=O)[C@@H](C)O)[C@@H](C)CC)[C@@H](C)O | . | . | ? | -5% | -14%
Cc1ccc(-c2nc3ncccc3o2)cc1NC(=O)COc1ccc(C(C)C)cc1 | . | . | . | -15% | .
Cn1c2ccccc2c2cc(/C=N/NC(=O)c3cc(O)cc(O)c3)ccc21 | 3% | . | 13µM* | -22% | .
CCn1cc(C(=O)OC(C)C(=O)Nc2c(C)n(C)n(-c3ccccc3)c2=O)c(=O)c2ccc(C)nc21 (stereo not drawn) | -2% | 3% | 8% | 0% | i
O=C(Nc1ccccc1)C1=C(O)CC(c2ccc(Cl)cc2)N2CCN=C12 (stereo not drawn) | 18µM* | 6% | -2% | -8% | -11%
CCc1ccc(-c2cn3nc(C)c(C)nc3n2)cc1 | 0% | 28µM* | -5% | -2% | 13%
CC1(C)Cc2c(c(-c3ccco3)[nH]c(=O)c2C#N)CS1 | -10% | ? | -9% | -2% | 32µM*
COc1cc(N2C(=O)C=CC2=O)c(OC)cc1Cl | 8.9µM* | 1% | -2% | -2% | 6%
O=C1c2cccc3c(N4CCCCC4)ccc(c23)C(=O)N1c1cccc(O)c1 | -3% | 2% | -3% | 3% | i
CCN1CCN(C(=O)NC(C(=O)NC2C(=O)N3C(C(=O)O)=C(CSc4nnnn4C)CSC23)c2ccc(O)cc2)C(=O)C1=O (stereo not drawn) | . | 2% | 3% | -2% | -6%
Cc1ccn(S(=O)(=O)c2ccc3oc(=O)ccc3c2)n1 | 10µM* | . | 25% | -3% | .
CCCCNC(=O)c1ccc(Cn2c(=S)[nH]c3c([nH]c4ccc(OC)cc43)c2=O)cc1 | 0% | ? | 0% | 0% | -5%
OC1CC(c2ccco2)NC2(CCCCC2)C1 (stereo not drawn) | -22% | 22µM* | -2% | -8% | -3%
CN[C@@H]1[C@@H](O[C@H]2O[C@H](CO)[C@@H](N)[C@H](O)[C@H]2O)O[C@H]2C[C@@H](N)[C@@H](O[C@H]3[C@H](O)[C@@H](O)[C@H](N)C[C@@H]3N)O[C@@H]2[C@@H]1O | . | . | 2%[21 µM] | . | .
O=[N+]([O-])c1ccc(O)c(/C=N/NC(=S)Nc2ccc(Cl)cc2Cl)c1 | -12% | 8.9µM* | 9% | -26% | -25%
Cn1c(NCCCCO)nc2c1c(=O)n(Cc1ccc(Cl)cc1)c(=O)n2C | . | . | . | -3% | .
O=C(NCc1cccs1)C1CCN(S(=O)(=O)c2cccs2)CC1 | 16µM* | -9% | 21% | -6% | i
CCCN1C(=O)/C(=C/C=C2\N(CC)c3ccccc3C2(C)C)SC1=S | -11% | 9% | -3% | -5% | i
COc1ccc([N+](=O)[O-])cc1NC(=O)Nc1cccc(Cl)c1 | -8% | -6% | 17% | -4% | -11%
CCCCCCCC/C=C/CCCCCCCC(=O)NCCOP(=O)(O)O | . | . | -8% | 0% | -12%
COc1ccc2nc(-n3c(O)c(C4=c5ccccc5=NC4=O)[nH]c3=S)sc2c1 | 5% | 14% | -4% | 20µM* | -6%
Oc1c(Cl)cc(CN2CCCCC2)c2cccnc12 | . | . | 26% | 0% | .
CS(=O)(=O)N1Cc2ccccc2CC1C(=O)OCC(=O)NCCc1ccc(S(N)(=O)=O)cc1 (stereo not drawn) | . | . | 24% | . | .
SMILES | PKM2 act | KDM4E inh | APE1 inh | BLM helicase inh | RECQ1 inh
O=C(NCCc1ccccc1)c1c(O)c2cccc3c2n(c1=O)CC3 | -5% | ? | 2% | -4% | -6%
Cc1ccc(-c2nc3ncccn3c2Nc2ccccc2C)o1 | 11µM* | -6% | 1% | -4% | i
Nc1cc(C(=O)O)c(O)c(S(=O)(=O)O)c1 | . | . | 28µM* | . | -4%
CCCC(=O)O[C@]1(C(=O)CCl)[C@H](C)C[C@@H]2[C@H]3CCC4=CC(=O)C=C[C@]4(C)[C@@]3(F)C(=O)C[C@@]21C | . | . | . | -7% | .
CCC(C)(C)C(=O)O[C@@H]1C[C@@H](C)C=C2C=C[C@H](C)[C@H](CC[C@@H]3C[C@@H](O)CC(=O)O3)[C@H]21 | . | -21% | -9% | -17% | -17%
CCN(CC)c1cc(Cl)c2nonc2c1N | 6% | -1% | -4% | -8% | -1%
C=CC1=C(C)C2=NC1=CC1=NC(=CC3=NC(=CC4=NC(=C2)C(C)=C4CCC(=O)O)C(CCC(=O)O)=C3C)C(C=C)=C1C.[Zn] | . | ? | 4.5µM* | 35µM* | 13µM*
COc1ccc(CN(CCC(c2ccc(F)cc2)C2CCOC(C)(C)C2)C(=O)c2ccco2)cc1 (stereo not drawn) | 2% | -22% | 10% | -7% | 25µM*
CCn1c(SCC(=O)Nc2cccc(C)c2)nc2nc3c(cc2c1=O)COC(C)(C)C3 | 14µM* | 6% | 3% | -2% | 15%
Cc1ccc(C)n1-c1ccc(N(C)C)cc1 | 3% | 16µM* | 12% | 4% | -23%
CCCCCOC(=O)CCN1C(=O)/C(=C2\SC(=S)N(CCC(=O)OCCCCC)C2=O)SC1=S | -6% | -1% | 0% | 0% | 1.6µM*
COc1ccc2c(c1)c(C(=O)N/N=C/c1ccc(Br)cc1)c(C)n2C | 3% | -4% | -5% | 0% | -2%
COc1ccc(C2=Nn3c(nnc3-c3cc(OC)ccc3OC)SC2)c(OC)c1 | . | . | -1% | 1% | -3%
COc1ccc(OCCOc2ccc(/C=C3\C(=N)N4N=C(C)SC4=NC3=O)cc2)cc1 | . | . | 9.5µM* | . | .
CC1CC=CC2C1C(=O)N(Cc1ccccc1)C2c1ccc2ccccc2c1 (stereo not drawn) | . | . | -7% | -8% | -11%
